These results are taken from PubChem BioAssay (NCATS).

The subject of one experiment is MCC-13. The experiment can be described thus: qHTS assay to identify novel small-molecules to repurpose for Merkel cell carcinoma treatment (AID 1296009). Note: nearly all actives have a fitted effect of over 60% in size. Note: potency is the fitted concentration of half-maximal effect. The settings on record: MCC and control cell lines, CellTiter-Glo viability, 72 h; series mostly up to 46 µM. The essentials: (§1)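 After compound transfer in DMSO, plates were kept 72 hr at 37 degree celsius. Luminescent ATP signal from CellTiter-Glo served as viability measure, normalized against DMSO and no-cell controls.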

The subject of a further experiment is MCC-26. The experiment is described as above. The settings on record: MCC and control cell lines, CellTiter-Glo viability, 72 h; series mostly up to 46 µM. The gist of the method: as §1
A general note: Cellular ATP, detected with luciferase, serves as a proxy for viable cell number.

The test system of a further experiment is MKL-1. The description is as above. The settings on record: MCC and control cell lines, CellTiter-Glo viability, 72 h; series mostly up to 46 µM. The essentials: as §1
A further experiment has as its system MKL-2. The description is as above. The settings on record: MCC and control cell lines, CellTiter-Glo viability, 72 h; series mostly up to 46 µM. The essentials:
as §1

Another experiment concerns UISO. Described as above. The settings on record: MCC and control cell lines, CellTiter-Glo viability, 72 h; series mostly up to 46 µM. The essentials:
as §1

The test system of another experiment is WaGa. Described as above. The settings on record: MCC and control cell lines, CellTiter-Glo viability, 72 h; series mostly up to 46 µM. The essentials:
as §1

Another experiment concerns C33A. The experiment can be described thus: Primary qHTS to identify gynecologic anti-cancer compounds using libraries of approved drugs and bioactive compounds (AID 1345084). Note: nearly all actives have a fitted effect of over 55% in size. Note: potency is the fitted concentration of half-maximal effect. The settings on record: Gynecologic cancer cell panel viability, ATPlite luminescence, 48 h; series mostly up to 57.5 µM. The gist of the method: (§2)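 Five-point cytotoxicity, 48 h drug exposure at 37 C, 5% CO2, on cells seeded 16 h beforehand. ATP content read by ATPlite luminescence.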
In general terms: In qHTS, concentration-response curves come from the screen itself.

For another experiment, the system named is CASKI. The description is as above. The settings on record: Gynecologic cancer cell panel viability, ATPlite luminescence, 48 h; series mostly up to 57.5 µM. The gist of the method:
as §2

The subject of another experiment is Es-2. The description is as above. The settings on record: Gynecologic cancer cell panel viability, ATPlite luminescence, 48 h; series mostly up to 57.5 µM. The essentials: as §2
The test system of a further experiment is HeLa. The description is as above. The settings on record: Gynecologic cancer cell panel viability, ATPlite luminescence, 48 h; series mostly up to 57.5 µM. The gist of the method:
as §2

In a further experiment the test system is Hek293T. The description is as above. The settings on record: Gynecologic cancer cell panel viability, ATPlite luminescence, 48 h, control line for the selectivity index; series mostly up to 57.5 µM. The essentials: as §2
Another experiment relates to JEG-3. Described as above. The settings on record: Gynecologic cancer cell panel viability, ATPlite luminescence, 48 h; series mostly up to 57.5 µM. The essentials:
as §2

The next experiment concerns OV90. The description is as above. The settings on record: Gynecologic cancer cell panel viability, ATPlite luminescence, 48 h; series mostly up to 57.5 µM. The gist of the method: as §2
The subject of another experiment is PA-1. The experiment is described as above. The settings on record: Gynecologic cancer cell panel viability, ATPlite luminescence, 48 h; series mostly up to 57.5 µM. The essentials:
as §2

In the next experiment the test system is Tov-21-G. The description is as above. The settings on record: Gynecologic cancer cell panel viability, ATPlite luminescence, 48 h; series mostly up to 57.5 µM. The gist of the method:
as §2

The test system of the next experiment is Tov112D. The description is as above. The settings on record: Gynecologic cancer cell panel viability, ATPlite luminescence, 48 h; series mostly up to 57.5 µM. The gist of the method: as §2
The next experiment concerns SKOV3. The experiment is described as above. The settings on record: Gynecologic cancer cell panel viability, ATPlite luminescence, 48 h; series mostly up to 57.5 µM. The gist of the method: as §2
Experiment [1] can be described thus: Drug repurposing screens with cells derived from glioblastoma tumor samples (AID 1345199). Note: nearly all actives have a fitted effect of over 40% in size. The settings on record: GBM patient neurospheres viability, ATP luminescence, 48 h; Potency: tumour line A unless noted; series mostly up to 45.9 µM. The gist of the method: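 Four patient lines of CD133+ GBM neurospheres were screened at several concentrations; hits were retested in those lines plus three slower-growing GBM lines, using 48-hour treatment and ATP-based viability.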

A further experiment has as its system CAOV3. Briefly: Primary qHTS to identify gynecologic anti-cancer compounds using libraries of approved drugs and bioactive compounds (AID 1345084). Note: nearly all actives have a fitted effect of over 55% in size. Note: potency is the fitted concentration of half-maximal effect. The settings on record: Gynecologic cancer cell panel viability, ATPlite luminescence, 48 h; series mostly up to 57.5 µM. The gist of the method:
as §2

Records with an inconclusive call do not appear. Activity calls are given as the source filed them. Calls come from the whole dose curve; as a rule, active = well fitted curve in the direction sought with a large enough effect; inconclusive = small, poorly fitted or top-dose-only effect, or another doubt; inactive = no such curve, though single readings can be large; an effect the other way counts as inactive or inconclusive.

For `O=C(N[C@@H](COc1ccc2[nH]c(=O)[nH]c2c1)c1ccccc1)c1cccn(Cc2ccc(F)c(F)c2)c1=O`, the Potency entry with MCC-13, in the experiment with MCC-26, in the experiment with MKL-1, with MKL-2, in the experiment on UISO and in the experiment on WaGa was “inactive” throughout. The Potency entry with C33A, in the experiment on CASKI, with Es-2, with HeLa, in the experiment with Hek293T and in the experiment with JEG-3 was “inactive” in each case. Also, the Potency result with OV90, in the experiment with PA-1, in the experiment on Tov-21-G and in the experiment on Tov112D was “inactive” in each case.

As to `C1CCC(NC2CCCCC2)CC1`, the Potency result with MCC-13, in the experiment with MCC-26, with MKL-1, in the experiment on MKL-2, in the experiment on UISO and in the experiment on WaGa was “inactive” each time. Moreover, the Potency result with C33A, with CASKI, in the experiment on Es-2, in the experiment on HeLa, in the experiment with Hek293T and in the experiment with JEG-3 was “inactive” in each case. Further, the Potency result (in the experiment on OV90; with PA-1; in the experiment with SKOV3; in the experiment with Tov-21-G; with Tov112D; in experiment [1]) was “inactive” in each case.

As to `O=C(O)CNC(=O)c1c(O)c2ccccc2n(Cc2ccccc2)c1=O`, the Potency entry in the experiment on MCC-13, in the experiment on MCC-26, with MKL-1, in the experiment with MKL-2, in the experiment with UISO and in the experiment on WaGa was “inactive” throughout. Further, the Potency result with C33A, in the experiment on CASKI, with Es-2, in the experiment on HeLa, in the experiment on Hek293T and in the experiment on OV90 was “inactive” each time. Moreover, the Potency entry in the experiment with PA-1, with SKOV3, in the experiment with Tov-21-G and in the experiment on Tov112D was “inactive” throughout.

As for `C=C[C@@H]1CN2CCC1C[C@@H]2[C@@H](O)c1ccnc2ccccc12` (stereo not given in full), the Potency result in the experiment with MCC-13, in the experiment with MCC-26, in the experiment with MKL-1, in the experiment on MKL-2 and in the experiment on WaGa was “inactive” throughout.

Regarding `CC1(N2CCC(n3c([C@@H]4CCCNC4)nc4ccccc43)CC2)CCCCCCC1`, the Potency result in the experiment on MCC-13 and with MCC-26 was “inactive” throughout. The Potency is 23.5 µM (active) in the experiment with MKL-1; 13.2 µM (active) in the experiment on MKL-2; 22.4 µM (active) with Es-2; 11.2 µM (active) in the experiment on JEG-3; 12.6 µM (active) with OV90; 15.8 µM (active) in the experiment with PA-1. Moreover, in the experiment on Tov112D, the Potency is 22.4 µM (active).

In the case of `CC1(C)CC/C(=C/c2ccc(Cl)cc2)C1(O)Cn1cncn1` (stereo not given), the Potency entry in the experiment with MCC-13, with MCC-26, with MKL-1, in the experiment with MKL-2, in the experiment with UISO and in the experiment with C33A was “inactive” throughout. The Potency result in the experiment with CASKI, in the experiment on Es-2, with HeLa, in the experiment with Hek293T, in the experiment on JEG-3 and with PA-1 was “inactive” each time. In addition, the Potency result in the experiment on SKOV3, with Tov-21-G and with Tov112D was “inactive” each time.

As for `CCCCOC(=O)c1ccccc1C(=O)OCc1ccccc1`, the Potency result in the experiment with MCC-13, with MCC-26, in the experiment on MKL-1, in the experiment on MKL-2, in the experiment with UISO and in the experiment with WaGa was “inactive” throughout. Also, the Potency result with C33A, in the experiment on CAOV3, in the experiment on CASKI, in the experiment with Es-2, with HeLa and with Hek293T was “inactive” throughout. For the same molecule, the Potency result (in the experiment on JEG-3; in the experiment on PA-1; with Tov-21-G; in the experiment on Tov112D; in experiment [1]) was “inactive” each time.

As to `CCCCC(CC)COC(=O)c1ccccc1C(=O)OCC(CC)CCCC` (stereo not given), the Potency result in the experiment on MCC-13, in the experiment on MCC-26, in the experiment with MKL-1, in the experiment with MKL-2, with UISO and in the experiment on WaGa was “inactive” in each case. The Potency entry in the experiment on C33A, in the experiment on CASKI, in the experiment with Es-2, in the experiment on HeLa, with Hek293T and with JEG-3 was “inactive” throughout. Further, the Potency entry in the experiment with PA-1, in the experiment on Tov-21-G and in the experiment with Tov112D was “inactive” in each case.

As for `OCCCBr`, the Potency result with MCC-13, with MCC-26, in the experiment with MKL-1, in the experiment on MKL-2, in the experiment on UISO and in the experiment with WaGa was “inactive” each time. For the same molecule, the Potency result with C33A, with CAOV3, in the experiment with CASKI, in the experiment with Es-2, in the experiment with HeLa and in the experiment with Hek293T was “inactive” in each case. The Potency result (in the experiment with JEG-3; in the experiment on OV90; with Tov-21-G; with Tov112D; in [1]) was “inactive” each time.

As for `CN(C)[C@@H]1C(=O)C(C(N)=O)=C(O)[C@@]2(O)C(=O)C3=C(O)c4c(O)cccc4[C@@](C)(O)[C@H]3[C@H](O)[C@@H]12`, the Potency result in the experiment with MCC-13, in the experiment on MCC-26, with MKL-1, in the experiment with MKL-2, in the experiment with UISO and in the experiment with WaGa was “inactive” throughout. Besides, the Potency entry in [1] was “inactive”.
